# In the supplement of paper PMC8728848:
# This excerpt belongs to a sample that is enriched for the strongest signals.
# B1: Endo180d1-D4 (Homo sapiens), Q9UBG0 (protein)
# chain: MGPGRPAPAPWPRHLLRCVLLLGCLHLGRPGAPGDAALPEPNVFLIFSHGLQGCLEAQGGQVRVTPACNTSLPAQRWKWVSRNRLFNLGTMQCLGTGWPGTNTTASLGMYECDREALNLRWHCRTLGDQLSLLLGARTSNISKPGTLERGDQTRSGQWRIYGSEEDLCALPYHEVYTIQGNSHGKPCTIPFKYDNQWFHGCTSTGREDGHLWCATTQDYGKDERWGFCPIKSNDCETFWDKDQLTDSCYQFNFQSTLSWREAWASCEQQGADLLSITEIHEQTYINGLLTGYSSTLWIGLNDLDTSGGWQWSDNSPLKYLNWESDQPDNPSEENCGVIRTESSGGWQNRDCSIALPYVCKKKPNATAEPTPPDRWANVKVECEPSWQPFQGHCYRLQAEKRSWQESKKACLRGGGDLVSIHSMAELEFITKQIKQEVEELWIGLNDLKLQMNFEWSDGSLVSFTHWHPFEPNNFRDSLEDCVTIWGPEGRWNDSPCNQSLPSICKKAGQLSQGAAEEDHGCRKGWTWHSPSCYWLGEDQVTYSEARRLCTDHGSQLVTITNRFEQAFVSSLIYNWEGEYFWTALQDLNSTGSFFWLSGDEVMYTHWNRDQPGYSRGGCVALATGSAMGLWEVKNCTSFRARYICRQSLGTPVTPELPGPDPTPSLTGSCPQGWASDTKLRYCYKVFSSERLQDKKSWVQAQGACQELGAQLLSLASYEEEHFVANMLNKIFGESEPEIHEQHWFWIGLNRRDPRGGQSWRWSDGVGFSYHNFDRSRHDDDDIRGCAVLDLASLQWVAMQCDTQLDWICKIPRGTDVREPDDSPQGRREWLRFQEAEYKFFEHHSTWAQAQRICTWFQAELTSVHSQAELDFLSHNLQKFSRAQEQHWWIGLHTSESDGRFRWTDGSIINFISWAPGKPRPVGKDKKCVYMTASREDWGDQRCLTALPYICKRSNVTKETQPPDLPTTALGGCPSDWIQFLNKCFQVQGQEPQSRVKWSEAQFSCEQQEAQLVTITNPLEQAFITASLPNVTFDLWIGLHASQRDFQWVEQEPLMYANWAPGEPSGPSPAPSGNKPTSCAVVLHSPSAHFTGRWDDRSCTEETHGFICQKGTDPSLSPSPAALPPAPGTELSYLNGTFRLLQKPLRWHDALLLCESHNASLAYVPDPYTQAFLTQAARGLRTPLWIGLAGEEGSRRYSWVSEEPLNYVGWQDGEPQQPGGCTYVDVDGAWRTTSCDTKLQGAVCGVSSGPPPPRRISYHGSCPQGLADSAWIPFREHCYSFHMELLLGHKEARQRCQRAGGAVLSILDEMENVFVWEHLQSYEGQSRGAWLGMNFNPKGGTLVWQDNTAVNYSNWGPPGLGPSMLSHNSCYWIQSNSGLWRPGACTNITMGVVCKLPRAEQSSFSPSALPENPAALVVVLMAVLLLLALLTAALILYRRRQSIERGAFEGARYSRSSSSPTEATEKNILVSDMEMNEQQE
# Columns and labels:
# Experiment in all cases: glycan array binding signal (z-score within array); higher = stronger binding
# Conditions in all cases: glycan notation: IUPAC condensed, linker removed
# [1] = target: Fuc(a1-2)Gal(b1-4)Fuc(a1-3)]GlcNAc(b1-2)Man(a1-3)[Fuc(a1-2)Gal(b1-4)[Fuc(a1-3)]GlcNAc(b1-2)Man(a1-6)]Man(b1-4)GlcNAc(b1-4)GlcNAc
# Summary of the method: (§1)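 Arrays were curated from the Consortium for Functional Glycomics database, 3228 in total, and kept only where the protein sequence was available. Binding is expressed as a within-array Z-score. This score was averaged across arrays of the same protein sequence at different concentrations or buffers and across linkers, and negative values can be read as non-binding.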
# [2] = target: Fuc(a1-2)Gal(b1-4)GlcNAc(b1-3)[Fuc(a1-3)[Gal(b1-4)]GlcNAc(b1-6)]Gal(b1-4)Glc
# Summary of the method: as §1
# [3] = target: Fuc(a1-2)Gal(b1-4)[Fuc(a1-3)]GlcNAc(b1-3)Gal(b1-4)[Fuc(a1-3)]GlcNAc
# Summary of the method: as §1
# [4] = target: Fuc(a1-2)[Gal(a1-3)]Gal(b1-3)GlcNAc(b1-6)GalNAc
# Summary of the method: as §1
# [5] = target: Fuc(a1-2)[Gal(a1-3)]Gal(b1-4)GlcNAc(b1-2)Man(a1-3)[Fuc(a1-2)[Gal(a1-3)]Gal(b1-4)GlcNAc(b1-2)Man(a1-6)]Man(b1-4)GlcNAc(b1-4)[Fuc(a1-6)]GlcNAc
# Summary of the method: as §1
# [6] = target: Fuc(a1-2)[Gal(a1-3)]Gal(b1-4)GlcNAc(b1-3)GalNAc
# Summary of the method: as §1
# [7] = target: Fuc(a1-2)[Gal(a1-3)]Gal(b1-4)[Fuc(a1-3)]GlcNAc(b1-3)GalNAc
# Summary of the method: as §1
# [8] = target: Fuc(a1-3)[Gal(b1-4)]GlcNAc
# Summary of the method: as §1
# [9] = target: Gal(a1-3)Gal(b1-3)GlcNAc(b1-6)GalNAc
# Summary of the method: as §1
# [10] = target: Gal(a1-3)[Gal(a1-4)]Gal(b1-4)GlcNAc
# Summary of the method: as §1
# Gal(a1-4)GlcNAc = target: Gal(a1-4)GlcNAc
# Summary of the method: as §1
# Gal(a1-6)Glc = target: Gal(a1-6)Glc
# Summary of the method: as §1
# [11] = target: Gal(b1-3)[Fuc(a1-4)]GlcNAc(b1-3)Gal(b1-3)[Fuc(a1-4)]GlcNAc
# Summary of the method: as §1
# [12] = target: Gal(b1-4)GlcNAc(b1-2)Man(a1-3)[Gal(b1-4)GlcNAc(b1-2)Man(a1-6)][GlcNAc(b1-4)]Man(b1-4)GlcNAc(b1-4)[Fuc(a1-6)]GlcNAc
# Summary of the method: as §1
# [13] = target: Gal(b1-4)GlcNAc(b1-2)Man(a1-6)Man(b1-4)GlcNAc(b1-4)GlcNAc
# Summary of the method: as §1
# [14] = target: Gal(b1-4)GlcNAc(b1-3)Gal(b1-3)GlcNAc
# Summary of the method: as §1
# [15] = target: Gal(b1-4)GlcNAc(b1-6)Gal(b1-4)GlcNAc
# Summary of the method: as §1
# [16] = target: Gal3S(b1-4)[Fuc(a1-3)]Glc6S
# Summary of the method: as §1
# Gal3S6S(b1-4)GlcNAc6S = target: Gal3S6S(b1-4)GlcNAc6S
# Summary of the method: as §1
# Gal6S(b1-4)GlcNAc6S = target: Gal6S(b1-4)GlcNAc6S
# Summary of the method: as §1
# [17] = target: GalNAc(a1-3)GalNAc(b1-3)Gal(a1-4)Gal(b1-4)GlcNAc
# Summary of the method: as §1
# GalNAc(b1-6)GalNAc = target: GalNAc(b1-6)GalNAc
# Summary of the method: as §1
# GalNAc4S6S(b1-4)GlcNAc = target: GalNAc4S6S(b1-4)GlcNAc
# Summary of the method: as §1
# [18] = target: GlcNAc(b1-2)Man(a1-3)[GlcNAc(b1-2)Man(a1-6)]Man(b1-4)GlcNAc(b1-4)[Fuc(a1-6)]GlcNAc
# Summary of the method: as §1
# [19] = target: GlcNAc(b1-3)Gal(b1-4)GlcNAc(b1-3)Gal(b1-4)GlcNAc(b1-2)[GlcNAc(b1-3)Gal(b1-4)GlcNAc(b1-3)Gal(b1-4)GlcNAc(b1-6)]Man(a1-6)[GlcNAc(b1-3)Gal(b1-4)GlcNAc(b1-3)Gal(b1-4)GlcNAc(b1-2)Man(a1-3)]Man(b1-4)GlcNAc(b1-4)[Fuc(a1-6)]GlcNAc
# Summary of the method: as §1
# [20] = target: GlcNAc(b1-3)Gal(b1-4)GlcNAc(b1-3)[GlcNAc(b1-3)Gal(b1-4)GlcNAc(b1-3)]GalNAc
# Summary of the method: as §1
# [21] = target: GlcNAc(b1-4)[GlcNAc(b1-6)]GalNAc
# Summary of the method: as §1
# [22] = target: Man(a1-2)Man(a1-3)[Man(a1-6)]Man(a1-6)[Man(a1-2)Man(a1-3)]Man(b1-4)GlcNAc(b1-4)GlcNAc
# Summary of the method: as §1
# [23] = target: Man(a1-3)[Man(a1-6)]Man(b1-4)GlcNAc(b1-4)[Fuc(a1-6)]GlcNAc
# Summary of the method: as §1
# [24] = target: Neu5Ac(a2-3)Gal(b1-3)GalNAc(b1-4)Gal(b1-4)Glc
# Summary of the method: as §1
# [25] = target: Neu5Ac(a2-3)Gal(b1-3)[Neu5Ac(a2-6)]GalNAc
# Summary of the method: as §1
# [26] = target: Neu5Ac(a2-3)Gal(b1-4)GlcNAc(b1-2)Man(a1-3)[Neu5Ac(a2-3)Gal(b1-4)GlcNAc(b1-2)Man(a1-6)]Man(b1-4)GlcNAc(b1-4)GlcNAc
# Summary of the method: as §1
# [27] = target: Neu5Ac(a2-3)Gal(b1-4)GlcNAc(b1-3)Gal
# Summary of the method: as §1
# [28] = target: Neu5Ac(a2-3)Gal(b1-4)[Fuc(a1-3)]GlcNAc
# Summary of the method: as §1
# [29] = target: Neu5Ac(a2-3)Gal(b1-4)[Fuc(a1-3)]GlcNAc(b1-3)Gal(b1-4)[Fuc(a1-3)]GlcNAc(b1-3)Gal(b1-4)[Fuc(a1-3)]GlcNAc
# Summary of the method: as §1
# [30] = target: Neu5Ac(a2-6)Gal(b1-4)GlcNAc(b1-2)Man(a1-3)[GlcNAc(b1-2)Man(a1-6)]Man(b1-4)GlcNAc(b1-4)GlcNAc
# Summary of the method: as §1
# [31] = target: Neu5Ac(a2-6)Gal(b1-4)GlcNAc(b1-2)Man(a1-3)[Neu5Ac(a2-3)Gal(b1-4)GlcNAc(b1-2)Man(a1-6)]Man(b1-4)GlcNAc(b1-4)GlcNAc
# Summary of the method: as §1
# [32] = target: Neu5Ac(a2-6)Gal(b1-4)GlcNAc(b1-2)Man(a1-6)[GlcNAc(b1-2)Man(a1-3)]Man(b1-4)GlcNAc(b1-4)GlcNAc
# Summary of the method: as §1
# [33] = target: Neu5Ac(a2-6)Gal(b1-4)GlcNAc(b1-2)[Neu5Ac(a2-6)Gal(b1-4)GlcNAc(b1-4)]Man(a1-3)[GlcNAc(b1-4)][Neu5Ac(a2-6)Gal(b1-4)GlcNAc(b1-2)[Neu5Ac(a2-6)Gal(b1-4)GlcNAc(b1-6)]Man(a1-6)]Man(b1-4)GlcNAc(b1-4)GlcNAc
# Summary of the method: as §1
# [34] = target: Neu5Ac(a2-6)Gal(b1-4)GlcNAc(b1-2)[Neu5Ac(a2-6)Gal(b1-4)GlcNAc(b1-6)]Man(a1-6)[Neu5Ac(a2-6)Gal(b1-4)GlcNAc(b1-2)Man(a1-3)][GlcNAc(b1-4)]Man(b1-4)GlcNAc(b1-4)GlcNAc
# Summary of the method: as §1
# [35] = target: Neu5Ac(a2-6)Gal(b1-4)GlcNAc(b1-3)Gal(b1-4)[Fuc(a1-3)]GlcNAc(b1-3)Gal(b1-4)[Fuc(a1-3)]GlcNAc
# Summary of the method: as §1
# [36] = target: Neu5Ac(a2-6)Gal(b1-4)GlcNAc(b1-6)GalNAc
# Summary of the method: as §1
# [37] = target: Neu5Ac(a2-6)Gal(b1-4)GlcNAc(b1-6)[Gal(b1-3)GlcNAc(b1-3)]Gal(b1-4)Glc
# Summary of the method: as §1
# [38] = target: Neu5Gc(a2-8)Neu5Ac(a2-3)Gal(b1-4)GlcNAc
# Summary of the method: as §1
binder,measurement,setting,value
B1,glycan array binding signal (z-score),[1],4.92
same,glycan array binding signal (z-score),[2],2.16
same,glycan array binding signal (z-score),[3],1.23
same,glycan array binding signal (z-score),[4],0.628
same,glycan array binding signal (z-score),[5],-0.162
same,glycan array binding signal (z-score),[6],0.423
same,glycan array binding signal (z-score),[7],4.86
same,glycan array binding signal (z-score),[8],-0.373
same,glycan array binding signal (z-score),[9],0.29
same,glycan array binding signal (z-score),[10],0.096
same,glycan array binding signal (z-score),Gal(a1-4)GlcNAc,-0.552
same,glycan array binding signal (z-score),Gal(a1-6)Glc,0.11
same,glycan array binding signal (z-score),[11],3.87
same,glycan array binding signal (z-score),[12],-1.03
same,glycan array binding signal (z-score),[13],0.463
same,glycan array binding signal (z-score),[14],0.375
same,glycan array binding signal (z-score),[15],-1.39
same,glycan array binding signal (z-score),[16],0.973
same,glycan array binding signal (z-score),Gal3S6S(b1-4)GlcNAc6S,4.83
same,glycan array binding signal (z-score),Gal6S(b1-4)GlcNAc6S,2.48
same,glycan array binding signal (z-score),[17],-0.306
same,glycan array binding signal (z-score),GalNAc(b1-6)GalNAc,-0.31
same,glycan array binding signal (z-score),GalNAc4S6S(b1-4)GlcNAc,3.2
same,glycan array binding signal (z-score),[18],5.6
same,glycan array binding signal (z-score),[19],4.5
same,glycan array binding signal (z-score),[20],-0.76
same,glycan array binding signal (z-score),[21],-1.12
same,glycan array binding signal (z-score),[22],-0.036
same,glycan array binding signal (z-score),[23],0.638
same,glycan array binding signal (z-score),[24],-3.76
same,glycan array binding signal (z-score),[25],-0.517
same,glycan array binding signal (z-score),[26],-0.688
same,glycan array binding signal (z-score),[27],0.249
same,glycan array binding signal (z-score),[28],-0.083
same,glycan array binding signal (z-score),[29],-0.132
same,glycan array binding signal (z-score),[30],3.38
same,glycan array binding signal (z-score),[31],0.363
same,glycan array binding signal (z-score),[32],-0.485
same,glycan array binding signal (z-score),[33],-0.277
same,glycan array binding signal (z-score),[34],2.92
same,glycan array binding signal (z-score),[35],2.78
same,glycan array binding signal (z-score),[36],0.474
same,glycan array binding signal (z-score),[37],-0.046
same,glycan array binding signal (z-score),[38],-0.032
